ChEMBL document CHEMBL3988442, “University of Dundee, Small-Polar-MMV Screening Library” (2021)
The whole screen tested about 48,000 compounds, of which about 13,000 (27%) showed an effect of 50% or more. This is one part of the list.

System: Wolbachia pipientis
Assay: Anti-Wolbachia Cell-Based Screen
Format: functional
Set-up: scale not given: in the data most compounds retested in dose-response had high values
Details: 5 µM

SMILES | Percent Effect [%]
O=C(NCCC1CN(Cc2c[nH]cn2)CCO1)c1ccccc1O (configuration not stated) | -1.985
Cc1cc(NCC(=O)N(C)C(C)c2cccs2)c(C(N)=O)cc1F (configuration not stated) | -3.325
Cc1nnc(CN(C)CCOc2cccc(Cl)c2)o1 | 6.512
CC(NCc1ccccc1Cl)c1ccc2[nH]c(=O)[nH]c2c1 (configuration not stated) | 97.6
CN(C)CCO[C@@H]1CC[C@H]2[C@H]1OCCN2C(=O)c1ccc(F)cc1.O=C(O)C(F)(F)F | 97.45
COc1cccc(C2CCCN2Cc2nc3c(cnn3C)c(=O)[nH]2)c1 (configuration not stated) | -3.209
COc1cc(CN(C)C(=O)NCc2nccs2)ccc1SC | -21.32
Cc1nc(N(Cc2ccncc2)CC2CCCO2)c2ccsc2n1 (configuration not stated) | 2.161
Cc1nc[nH]c1-c1nccn1CCN1CCCOC1=O | 97.83
CCN1CC(C(=O)N2CCN(c3nsc4ccccc34)CC2)CCC1=O (configuration not stated) | 116.3
CCOc1ccc(N(C)Cc2nnc(C)o2)cc1 | 3.578
Cc1nnc([C@@]23CCO[C@@H]2CCN(Cc2nccs2)C3)o1 | 93.98
CCC(=O)NC(c1ccc(C)cc1)c1cccc(S(C)(=O)=O)c1 (configuration not stated) | 96.25
CCCc1ccc(OC23CCCN(CC2)C3)c(OC)c1 (configuration not stated) | 112.6
O=C1NCCCCC1NC(=O)C1(c2cccc(C(F)(F)F)c2)CC1 (configuration not stated) | -27.01
CCc1nnc2n1CCN(C(=O)c1ccc3[nH]cnc3c1)C2 | -15.67
CC/C(C)=C/CCN1CCN(C)C2(CCNC(=O)CC2)C1 (configuration not stated) | -7.249
Cc1ncsc1CN1C[C@@H]2CCCO[C@@H]2[C@H](N(C)C(C)C)C1.O=C(O)C(F)(F)F.O=C(O)C(F)(F)F | -15.14
CCNc1ncc(C(=O)N2CCOC(CCCC(C)C)C2)cn1 (configuration not stated) | 18.06
CCc1ccsc1C(=O)N(C)CCc1ccncc1 | 33.97
COc1ccc(CN(C)c2ncc(S(N)(=O)=O)s2)c(OC)c1 | -0.4358
O=C(c1ccc(Cn2cc(Br)cn2)cc1)N1CCOCC1 | -22.08
CC(C)CN(Cc1ccc(O)c(C(=O)O)c1)Cc1cnn(C)c1 | -4.31
CC(C)c1nccn1C(C)C(=O)NC1CCN(S(C)(=O)=O)CC1 (configuration not stated) | -4.449
COc1cc(C)c(CN2CCC3(CC2)[C@H](O)C[C@@H]3OCCN)cc1C | 3.65
Cc1nn(CC(=O)N2CCC(Nc3cccnn3)CC2)c(C)c1Cl | -11.96
CCn1nc(C(C)C)cc1C(=O)N1CCOc2ccc(OC)cc21 | 10.42
